From PubChem BioAssay
SARS PLpro yeast = inhibitors of SARS-CoV papain-like protease in yeast; S. cerevisiae expressing SARS-CoV PLpro, growth rescue; Potency, µM (series often up to 32.9 µM), without a hit: at the highest dose activity, positive = growth rescue, usual class: activators; 330,000 compounds, 0.19% hits; calls by dose curve; also: 0% is about no effect; nearly all actives have a fitted effect of over 55% in size
AMA1 RON2 block = AMA1-RON2 (P. falciparum) interaction inhibition; AlphaScreen AMA1-biotinylated RON2 peptide binding; Potency, µM (doses to about 58.2 µM), inactives show top-dose activity change, negative = inhibition, usual class: inhibitors; 360,000 compounds, 0.2% hits; AID 720542;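 also: 0% = vehicle wells and -100% = peptide control; nearly all actives have a fitted effect of over 45% in size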
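AMA1 (3D7) with his tag at 25 nM final met compounds first, then biotinylated RON2 peptide at 25 nM; detection used donor plus acceptor beads, 10 µg/mL apiece, read by AlphaScreen after 30 min at room temperature.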
Pf growth 48h = P. falciparum growth inhibition at 48 hours (one generation); 310,000 compounds, 5.9% hits; P. falciparum luciferase growth in erythrocytes, 48 h; AID 504832; Potency, µM (highest dose often 28.7 µM), for the others: at the highest dose activity change, negative = inhibition, most hits filed as inhibitors; also: % is scaled to controls: 0 for no effect and ±100 for the full control effect
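Luminescence readout; reporter = integrated firefly luciferase in P. falciparum. RBC culture at 2% hematocrit, 0.1% parasitemia final, 37 C/5% CO2; decreased signal taken as growth inhibition.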
HCV inhibitor = HCV inhibition; 340,000 compounds, 3.4% hits; AID 651820; Huh7.5.1 HCVcc-Cre infection, luciferase reporter, 44 h; Potency, µM (titrated, usually from 41.8 µM), inactives show at the top dose activity change, negative = inhibition, usual class: inhibitors; also: % is scaled to controls: 0 for no effect and ±100 for the full control effect
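Infectious HCV cell culture screen: compound-treated cells (1,000/well, pre-plated 4 h) are infected with HCVcc-Cre at roughly 0.5 moi and grown 44 h. Infection is quantified by luciferase signal after 15 min substrate incubation at room temperature.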
NS1 function inh = influenza NS1 inhibition | 270,000 compounds, 0.4% hits | Potency, µM (series often up to 46.1 µM), for the others: at the top dose activity, positive = more growth; calls by dose curve; also: actives are rising curves; nearly all actives have a fitted effect of over 50% in size
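A cell-based growth assay was used: compounds that relieve NS1-induced slow growth of budding yeast raise OD600. Assay medium was yeast nitrogen base with ammonium sulphate and -URA supplement, pH 6.0, with 2% galactose.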
Pf growth 96h = P. falciparum growth inhibition at 96 hour, primary screen for plastid delayed-death inhibitors; 320,000 compounds, 6.9% hits; Potency, µM (highest dose often 28.7 µM), for inactives: at the top dose activity change, negative = inhibition, actives largely listed as inhibitors; P. falciparum luciferase reporter growth, 96 h; AID 504834; also: % is scaled to controls: 0 for no effect and ±100 for the full control effect
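Cell-based qHTS: luciferase-tagged P. falciparum in erythrocytes (2% hematocrit, 0.05% parasitemia final) incubated with compounds for 96 hours, 37 C, 5% CO2; luciferase detection reagent then added and luminescence measured.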
* marks the source's active call; other numbers are inactive results; [ ] = remark or other dose. Most compounds without a hit are left out; they make up all but 12% or so of the library. Unless noted, calls follow the shape of the dose curve; as a rule, active = well fitted curve in the direction sought with a large enough effect; inconclusive = small, poorly fitted or top-dose-only effect, or another doubt; inactive = no such curve, though single readings can be large; an effect the other way counts as inactive or inconclusive. Potency is read from the fitted curve at half-maximal effect.

For Cn1nc(C2CC2)cc1NC(=O)C1(C)CCN1C(=O)Cc1ccc(-c2ccccc2)cc1 (stereo unspecified) the results were AMA1 RON2 block -13%.
`O=C(CCl)Nc1c2c(nn1-c1ccccc1)CSC2` gave SARS PLpro yeast -3%, AMA1 RON2 block -1%, Pf growth 48h 4.1µM*, HCV inhibitor inconclusive, NS1 function inh -28% and Pf growth 96h 2.9µM*.
C/C(=N\NC(=S)NCc1ccccc1)c1ccc(Br)cc1 was read as SARS PLpro yeast -10%, AMA1 RON2 block 12%, Pf growth 48h inconclusive, HCV inhibitor inconclusive and Pf growth 96h inconclusive.
`Cc1ccc(NS(=O)(=O)c2csc(C(N)=O)c2)c(C)c1` gave SARS PLpro yeast 1%, AMA1 RON2 block -4%, Pf growth 48h 7.4µM*, HCV inhibitor -10%, NS1 function inh 4% and Pf growth 96h 4.1µM*.
For O=C(CCCc1ccccc1)N=C1SC2CS(=O)(=O)CC2N1c1ccccc1F (stereo unspecified) the results were SARS PLpro yeast 0%, AMA1 RON2 block -8%, Pf growth 48h 3%, HCV inhibitor 17%, NS1 function inh -2% and Pf growth 96h 22%.
CNc1c(NC(=O)c2ccc3c(c2)OCO3)c(=O)oc2ccccc12 was read as SARS PLpro yeast 2%, AMA1 RON2 block 12%, Pf growth 48h -3%, HCV inhibitor 8%, NS1 function inh -4% and Pf growth 96h -5%.
`Cc1c(Cc2ccccc2)c(=O)oc2cc(OCC(=O)NCC3CCC(C(=O)O)CC3)ccc12` (stereo unspecified) gave SARS PLpro yeast 2%, AMA1 RON2 block -4%, Pf growth 48h inconclusive, HCV inhibitor inconclusive, NS1 function inh -8% and Pf growth 96h 12µM*.
For CCCC1O[C@@H]2C[C@H]3[C@@H]4CCC5=CC(=O)C=C[C@]5(C)C4[C@@H](O)C[C@]3(C)[C@]2(C(=O)CO)O1 (stereo partly specified) the results were NS1 function inh -13%.
Screening CCn1cc(C(=O)NC(C)CCc2ccccc2)c(=O)c2cc(S(=O)(=O)N(C)C)ccc21 (stereo unspecified) returned SARS PLpro yeast 1%, AMA1 RON2 block 4%, Pf growth 48h 6.6µM*, HCV inhibitor -6%, NS1 function inh -5% and Pf growth 96h 43%.
`CCc1ccccc1NC(=O)c1ccc(CN2CCC(Cc3ccccc3)CC2)cc1` gave SARS PLpro yeast 2%, AMA1 RON2 block -7%, Pf growth 48h 1µM*, HCV inhibitor 13µM*, NS1 function inh -15% and Pf growth 96h 25%.
Cc1cccc(C(=O)N/N=C/c2cc(Br)c(Br)o2)c1 was read as SARS PLpro yeast -30%, AMA1 RON2 block 9%, Pf growth 48h inconclusive, HCV inhibitor -13%, NS1 function inh -5% and Pf growth 96h inconclusive.
`Cc1sc2ncn(CC(=O)NCC(=O)N3CCN(c4ccc(F)cc4)CC3)c(=O)c2c1C` gave SARS PLpro yeast 1%, AMA1 RON2 block -13%, Pf growth 48h 27%, HCV inhibitor -22%, NS1 function inh inconclusive and Pf growth 96h -2%.
COCCn1c(Cc2cccn2C)nnc1SCC(=O)NCc1ccc2c(c1)OCO2 was read as SARS PLpro yeast 4%, AMA1 RON2 block 16%, Pf growth 48h 10%, HCV inhibitor 18% and Pf growth 96h inconclusive.
Screening CSc1nnc(Nc2ccccc2C)s1 returned SARS PLpro yeast -9%, AMA1 RON2 block -3%, HCV inhibitor -7%, NS1 function inh -10% and Pf growth 96h 9.3µM*.
`COc1ccc(-c2cn3cccnc3n2)cc1NC(=O)C1CC1` gave SARS PLpro yeast -3%, AMA1 RON2 block 2%, Pf growth 48h 25%, HCV inhibitor inconclusive, NS1 function inh 0% and Pf growth 96h 9.3µM*.
For COc1ccc(-c2[nH]ncc2/C=C(/C#N)C(=O)NC2CCCCC2)cc1 the results were SARS PLpro yeast 2%, AMA1 RON2 block inconclusive, HCV inhibitor 13µM*, NS1 function inh 1% and Pf growth 96h 7.4µM*.
COC(=O)c1ccc(S(=O)(=O)N2CCCN(Cc3ccc(F)cc3)CC2)n1C was read as SARS PLpro yeast -1%, AMA1 RON2 block -3%, Pf growth 48h -3%, HCV inhibitor 11µM*, NS1 function inh -3% and Pf growth 96h 16%.
CCCc1cc(=O)oc2cc3occ(C)c3cc12 was read as SARS PLpro yeast 2%, AMA1 RON2 block 2%, Pf growth 48h 6%, HCV inhibitor 2.2µM* and NS1 function inh -32%.
CC(C)(CNC(=O)c1ccccc1F)CNC(=O)c1ccccc1F was read as AMA1 RON2 block -5% and HCV inhibitor 16%.
CCCCNC(=O)c1onc(CSc2ccncc2)c1C(=O)NCCCC was read as SARS PLpro yeast 4%, AMA1 RON2 block -1%, Pf growth 48h inconclusive, HCV inhibitor 2%, NS1 function inh 6% and Pf growth 96h -29%.
Screening CCCCCCOC(=O)C[N+](C)(C)CCOC1CC2CCC1(C)C2(C)C (stereo unspecified) returned SARS PLpro yeast -18%, AMA1 RON2 block 48%, Pf growth 48h 1.7µM*, HCV inhibitor 3%, NS1 function inh -3% and Pf growth 96h 0.74µM*.
`CN1CCN(c2ccccc2NC(=O)c2ccc(-c3ccc(Cl)cc3Cl)o2)CC1` gave SARS PLpro yeast -9%, AMA1 RON2 block -4%, HCV inhibitor 10µM*, NS1 function inh -20% and Pf growth 96h 4.1µM*.
`CN(Cc1ccon1)Cc1cn(C)nc1-c1ccc2c(c1)OCCO2` gave SARS PLpro yeast 2%, AMA1 RON2 block 30%, Pf growth 48h 20%, HCV inhibitor 14%, NS1 function inh 3% and Pf growth 96h 1%.
Screening Nc1nnc(CSCc2cccc(Br)c2)s1 returned SARS PLpro yeast -1%, AMA1 RON2 block 40%, Pf growth 48h 18%, HCV inhibitor 19%, NS1 function inh 5% and Pf growth 96h 26%.
For Cc1occc1-c1nnc(SCC(=O)NCCc2ccccc2)n1C(C)c1ccccc1 (stereo unspecified) the results were SARS PLpro yeast -1%, AMA1 RON2 block 0%, Pf growth 48h inconclusive, HCV inhibitor -22%, NS1 function inh -36% and Pf growth 96h 8.3µM*.
For O=C1c2sccc2-c2cccc3cccc1c23 the results were AMA1 RON2 block -13%.
CC(=O)Nc1ccc(/C=N/Nc2nc3ccccc3[nH]2)cc1 was read as SARS PLpro yeast inconclusive, AMA1 RON2 block 56%, Pf growth 48h 1.9µM*, HCV inhibitor inconclusive, NS1 function inh 0% and Pf growth 96h inconclusive.
CCN(C(=O)CSc1cc(C)c2cccc(C)c2n1)C1CCS(=O)(=O)C1 (stereo unspecified) was read as SARS PLpro yeast 2%, AMA1 RON2 block 4%, Pf growth 48h 0%, HCV inhibitor inconclusive, NS1 function inh 5% and Pf growth 96h -25%.
